Most compounds without a hit are left out; they make up all but 7.5% or so of the library.
VACV Venus inh: vaccinia inhibition (Venus reporter). 330,000 tested, 0.46% active. Vaccinia virus Venus reporter expression, fluorescence. Potency, µM (highest dose often 36.5 µM), without a hit: at the highest dose activity change, negative = inhibition, most hits filed as inhibitors; calls by dose curve; tested in A549 cells; also: potency is read from the fitted curve at half-maximal effect; nearly all actives have a fitted effect of over 30% in size
HCMV inh: blocks human cytomegalovirus replication; HFF cells, HCMV-luciferase reporter, 72 h; stronger effect = lower value; activity change, negative = inhibition, % at 57.5 µM; 410,000 tested, 4.5% active; AID 1259415; in the data active = activity change below about -60%; inconclusive = no clear call, values can overlap the other calls; inactive = above about -39%
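Steps: HFFs plated, 16 h 37C; compounds added; HCMV-luciferase added to MOI 1 PFU/cell; 72 h 37C; OneGlo reagent, 5 min room temperature; luminescence read, normalized to controls.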
FBPA Giardia inh: blocks Giardia fructose-bisphosphate aldolase activity. purified Giardia FBPA. Potency, µM (top dose mostly 59.6 µM), for the others: at the highest dose activity, negative = inhibition, most hits filed as inhibitors. 290,000 tested, 0.71% active; also: potency is read from the fitted curve at half-maximal effect; nearly all actives have a fitted effect of over 55% in size
Target sequence (A8B2U2 whole entry, looked up): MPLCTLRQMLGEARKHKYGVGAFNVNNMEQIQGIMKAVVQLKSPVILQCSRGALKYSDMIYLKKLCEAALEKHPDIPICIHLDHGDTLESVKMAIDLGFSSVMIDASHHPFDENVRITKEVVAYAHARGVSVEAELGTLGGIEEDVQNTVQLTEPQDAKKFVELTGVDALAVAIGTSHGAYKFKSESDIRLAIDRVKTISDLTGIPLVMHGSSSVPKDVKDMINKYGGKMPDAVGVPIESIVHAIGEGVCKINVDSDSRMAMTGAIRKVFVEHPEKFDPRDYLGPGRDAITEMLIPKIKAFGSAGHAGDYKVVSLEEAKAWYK
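40 nM FBPA preincubated 10 min at RT with compound (up to 57.5 uM final), then substrate plus GAPDH/TPI/NAD/arsenate coupling and diaphorase/resazurin added. Fluorescence read after 20 min at RT, 525/598 nm.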
HCV inhibitor: HCV inhibition; Huh7.5.1 HCVcc-Cre infection, luciferase reporter, 44 h; Potency, µM (highest dose often 41.8 µM), for inactives: at the top dose activity change, negative = inhibition, hits mostly inhibitors; 340,000 tested, 3.4% active; AID 651820; also: potency is read from the fitted curve at half-maximal effect
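After 44 h co-culture of compound, cells and HCVcc-Cre (~0.5 moi), substrate is added for 15 min at room temperature and luciferase measured over 15 sec. Cells were seeded at 1,000/well and pre-cultured 4 h.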
FMDV antiviral: blocks foot and mouth disease virus | FMDV antiviral cell-based qHTS | Potency, µM (doses to about 57.9 µM), for inactives: at the top dose activity change, negative = inhibition, usual class: inhibitors | 410,000 tested, 1.2% active | AID 1159524; calls by dose curve; tested in HEK293T cells; also: read-out not given here; potency is read from the fitted curve at half-maximal effect; nearly all actives have a fitted effect of over 45% in size
Vaccinia mCherry: vaccinia inhibition (mCherry reporter) | Vaccinia virus mCherry reporter infection, fluorescence | Potency, µM (titrated, usually from 36.5 µM), inactives show top-dose activity change, negative = inhibition, actives largely listed as inhibitors | 310,000 tested, 0.63% active | AID 720579; calls by dose curve; tested in A549 cells; also: potency is read from the fitted curve at half-maximal effect; nearly all actives have a fitted effect of over 35% in size
The depositor's hits bear a star; i = inactive; ? = inconclusive; nt = no result given. Unless noted, calls follow the shape of the dose curve; as a rule, active = well fitted curve in the direction sought with a large enough effect; inconclusive = small, poorly fitted or top-dose-only effect, or another doubt; inactive = no such curve, though single readings can be large; an effect the other way counts as inactive or inconclusive. % is scaled to controls: 0 for no effect and ±100 for the full control effect.

SMILES	VACV Venus inh	HCMV inh	FBPA Giardia inh	HCV inhibitor	FMDV antiviral	Vaccinia mCherry
COc1ccc(OC)c(NC(=O)c2cc3n(n2)C(C(F)(F)F)CC(c2ccc4c(c2)OCO4)N3)c1 (stereo not given)	nt	-29	-26%	32µM*	0%	nt
O=C(NC1CCc2ccccc21)c1cc(COc2cncc(Cl)c2)on1 (stereo not given)	-19%	61	nt	13µM*	-25%	?
CC(=O)c1cn(CC(=O)Nc2ccc(C)cc2)c2ccccc12	-16%	-16	1%	?	2%	-14%
Cc1ccc(S(=O)(=O)Cn2nnnc2CN2CCOCC2)cc1	-21%	-25	-8%	7%	nt	i
Cc1cc(O)c2/c(=N\N)c(-c3csc(C)n3)coc2c1	12%	-36	-6%	5%	-2%	-11%
O=C(/C=C\Nc1ccc2c(c1)OCO2)c1ccccn1	-12%	-81*	-1%	14%	2µM*	-18%
O=C(CN1CCOCC1)Nc1ncc(Cc2ccccc2Cl)s1	-17%	68	-16%	-23%	nt	0%
CCOC(=O)C(=N/O)/C(C)=N/NC(=O)C(=O)Nc1ccc(Cl)cc1	nt	-37	-6%	11µM*	?	nt
Cc1ccccc1C1c2[nH]c3ccccc3c2C[C@H]2C(=O)N(c3ccccc3C(=O)NCCCN3CCOCC3)C(=O)N12 (stereo not given in full)	-8%	-1	21%	1.1µM*	-23%	0%
O=C(/C=C/c1cccs1)c1ccc(NC(=O)c2cccc(Br)c2)cc1	nt	39	-4%	6.3µM*	1%	nt
CC1CN(C(=O)c2cc(S(=O)(=O)N(C)c3ccc(F)cc3)ccc2Cl)CC(C)O1 (stereo not given)	-9%	-29	nt	10µM*	-30%	?
CN(C)CCCN(C(=O)c1ccc([N+](=O)[O-])o1)c1nc2cc3c(cc2s1)OCO3	nt	94	?	?	0%	nt
Cc1cccc(-c2nc(CN3CCCC(C(=O)NC4CCCCC4)C3)c(C)o2)c1 (stereo not given)	nt	-21	4%	32µM*	?	nt
CN(C)c1ccc(C=Nc2ccc(N(C)C)cc2)cc1	20%	-72*	?	-4%	27%	nt
O=C(NCc1ccc(F)cc1)c1ccc2c(=O)n3c(nc2c1)CCCCC3	-7%	-25	-5%	-8%	-27%	-6%
Cc1cc(C)n(S(=O)(=O)c2ccccc2)n1	-1%	-2	-9%	-12%	3%	i
C/C(=N\NC(=S)Nc1c(C)cccc1C)c1ccc(OC(F)F)cc1	-3%	-86*	13%	?	-9%	-17%
COC(=O)[C@]1(C#N)[C@H](CC(C)C)C(=O)N(Cc2ccc(Cl)cc2)[C@@H]1c1ccc(OC)cc1	nt	10	nt	nt	nt	nt
CN(C)c1ccc(C(CNS(=O)(=O)c2ccc([N+](=O)[O-])cc2)N2CCOCC2)cc1 (stereo not given)	-13%	9	nt	0%	-9%	?
O=C(Nc1nc(-c2ccccc2)cs1)C1COc2ccccc2O1 (stereo not given)	-17%	44	-1%	-11%	-13%	nt
O=C(NCc1ccccn1)c1coc(=O)c(Br)c1	-8%	50	20%	13%	20µM*	nt
Cc1ccsc1C(=O)N1CCCC(N2CCN(c3cccc(Cl)c3)CC2)C1 (stereo not given)	nt	-64*	nt	?	?	nt
O=C(Nc1ccc(Br)cc1)c1ccc(F)c(S(=O)(=O)N2CCCc3ccccc32)c1	?	-99*	nt	nt	?	?
CCCCCCCCCCCC[n+]1ccc(C)c2ccccc21	-9%	nt	nt	nt	nt	-11%

Screening data deposited in PubChem BioAssay by National Center for Advancing Translational Sciences (NCATS).
